Hit rate of the full screen: of about 190,000 compounds, about 1,300 (0.68%) were called active. No stated cut-off is given here; in the data, active means inhibition above about 50%; inactive means the rest. Only a selection was taken, and actives are over-represented in it overall.

Mannose-6-phosphate isomerase (Homo sapiens), sequence (P34949 whole entry, looked up): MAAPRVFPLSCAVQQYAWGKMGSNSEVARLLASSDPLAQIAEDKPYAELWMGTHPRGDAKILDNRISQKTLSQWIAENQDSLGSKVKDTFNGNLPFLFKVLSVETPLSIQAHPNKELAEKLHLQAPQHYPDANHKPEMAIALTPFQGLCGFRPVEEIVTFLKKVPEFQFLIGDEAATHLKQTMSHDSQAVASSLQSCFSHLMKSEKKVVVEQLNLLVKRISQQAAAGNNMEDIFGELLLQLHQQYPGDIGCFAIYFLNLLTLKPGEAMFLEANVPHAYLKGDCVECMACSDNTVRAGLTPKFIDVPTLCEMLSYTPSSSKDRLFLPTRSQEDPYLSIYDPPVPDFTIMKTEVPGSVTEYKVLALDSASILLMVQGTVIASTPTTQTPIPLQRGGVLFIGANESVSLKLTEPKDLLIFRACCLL

This experiment addresses Mannose-6-phosphate isomerase (Homo sapiens) (UniProt P34949). Briefly: MPI inhibition at elevated mannose 6-phosphate – biochemical, fluorescence intensity, high mannose 6-phosphate, primary screen (AID 1220). The note with it: recombinant PMI enzyme, coupled fluorescence intensity; at 20 µM; active compounds read high.
On to `Cc1cc(N)ccc1NC(=O)c1ccccc1`, for which the inhibition – broadly, the relative decrease from the control value, in per cent – was 12.9% (inactive).

As for `O=C(O)C1=C[C@H](c2ccc(Br)cc2)C[C@H](OCCCCO)O1`, the inhibition is -7.2% (inactive). Take `CCOC(=O)c1cnc(SC2CC(=O)N(c3ccc(C)cc3)C2=O)nc1N` (configuration not stated): the inhibition is -5.1% (inactive). `CCC(=O)NC(c1cccs1)c1cc([N+](=O)[O-])c2cccnc2c1O` (configuration not stated): the inhibition was 43.9% (inactive). With `CCCC1(C)NC(=O)c2ccccc2O1` (configuration not stated) the figure was 7.5% (inactive). With `CC1(C)NC(=O)N(CC(O)COc2ccc(N3C(=O)c4ccccc4C3=O)cc2)C1=O` (configuration not stated) the figure was 53% (active). To `Nc1ccc(N2CCOCC2)c2nonc12` belongs 57% (active); to `COc1ccccc1NC(C)=O`, 9.5% (inactive); to `COc1ccc(N)c2c1OCCC2=O`, 59.8% (active).

Take `CC1(C)CC(=O)C(C=Nc2ccc(NC3=C(C#N)C(=O)CC(C)(C)C3)cc2)=C(O)C1`: the inhibition is 60.4% (active). On to `CCCOC(=O)c1ccc(Oc2c(-c3ccc(O)cc3O)n[nH]c2C)cc1`, for which the inhibition was 5.2% (inactive). In the case of `COc1ccc(CNC(=O)c2ccc(C(C)C)cc2)cc1`, the inhibition was 12.3% (inactive). For the molecule `O=C(NCc1ccccc1)C1=C[C@H](c2ccc(Br)cc2)C[C@H](OCc2ccc(CO)cc2)O1`, the inhibition was 37.7% (inactive). To `O=C(Cc1c(Cl)cccc1Cl)NC1=NCCS1` belongs -5.2% (inactive); to `CCCn1nnc(NC(=O)c2ccc(OCC)c(Cl)c2)n1`, 2% (inactive).

`COc1ccccc1/C=C/C(=O)Oc1cccc2cccnc12`: the inhibition is 26.5% (inactive). `O=C(Cn1nnc(-c2ccccc2F)n1)Nc1cccc2ncccc12`: the inhibition is -0.5% (inactive). With `Oc1ccccc1/C=N/Nc1cc(N2CCCC2)nc(N2CCCC2)n1`, the inhibition is 52% (active).

Consider `CC1CCN(C(c2ccccc2)c2nnnn2C(C)(C)C)CC1` (configuration not stated), for which the inhibition was -19.6% (inactive). In the case of `CC1(O)C(=O)c2ccccc2N(c2ccccc2)C1=O` (configuration not stated), the inhibition is -4.8% (inactive). For the molecule `CC(C)C(NC(=O)c1ccc(Br)cc1)C(=O)NC1=NCCS1` (configuration not stated), the inhibition was -3% (inactive). Take `Cc1ccc2cccc(OC(=O)/C=C\c3ccccc3)c2n1`: the inhibition is 60.1% (active). With `CC1CCCN(Cc2nc3c(c(=O)n(C)c(=O)n3C)n2CCc2ccccc2)C1` (configuration not stated), the inhibition is 5.2% (inactive).

Regarding `COc1ccccc1NC(=O)CC1S/C(=N/N=C2\CCCc3ccccc32)NC1=O` (configuration not stated), the inhibition was 6.9% (inactive). With `CN(C)S(=O)(=O)c1cccc(NC(=S)NC2CCCCC2)c1` the figure was -2.3% (inactive). With `O=C(COc1ccccc1[N+](=O)[O-])NNC(=O)Nc1cccc2ccccc12` the figure was 59.8% (active); with `O=C(/C=C/c1ccc(Br)o1)NCCCN1CCOCC1`, -2.7% (inactive); with `O=[N+]([O-])c1ccc(O)c(C=Nc2ccc3c(c2)OCCO3)c1`, 52.8% (active).

For `O=C(COC(=O)c1cc(S(=O)(=O)N2CCOCC2)cs1)c1ccccc1`, the inhibition was 11.5% (inactive).

With `Cc1cc(N2CCN(C)CC2)nc2ccc(NC(=S)NCCN3CCc4ccccc4C3)cc12`, the inhibition is -3.7% (inactive).

On to `CCOC(=O)c1cnc2ccc(OC)cc2c1NCc1ccccc1`, for which the inhibition was 27.2% (inactive). With `O=C(O)CCNS(=O)(=O)c1ccccc1Br` the figure was -4% (inactive); with `Cc1onc(-c2ccccc2)c1C(=O)Oc1cccnc1`, -0.5% (inactive). As to `N/C(=N\OS(=O)(=O)c1ccccc1)c1ccncc1`, the inhibition is -14.4% (inactive).

For the molecule `Oc1c(C(c2ccccn2)N2CCC(Cc3ccccc3)CC2)cc(Cl)c2cccnc12` (configuration not stated), the inhibition was 58.9% (active). Consider `O=[N+]([O-])c1ccc(COc2cccc(CNc3ccc(F)cc3)c2)cc1`, for which the inhibition is -3.6% (inactive).

For `C/C(CC(=O)Nc1cccc(Cl)c1Cl)=N\NC(=O)c1ccccc1N`, the inhibition is 3.3% (inactive).

Regarding `Cc1c(NC(=O)OCCSc2nc(N(C)C)nc(N(C)C)n2)sc(=S)n1C`, the inhibition was 5.4% (inactive).

With `COc1ccc(-n2c(N)c(C#N)c3ccc([N+](=O)[O-])cc3c2=O)cc1`, the inhibition was 52.3% (active). As for `COC(=O)C1=C2SC(C)C(=O)N2C(N)=C(C#N)C1c1cc(OC)c(OC)c(OC)c1` (configuration not stated), the inhibition is 24.2% (inactive). `CC1(N2CCOCC2)C(=O)c2ccccc2C1=O`: the inhibition was -17.3% (inactive).

In the case of `Cc1ccc2nc(C)c(C)nc2c1N`, the inhibition was 23.4% (inactive). As for `COc1ccccc1NC(=O)c1cnc(Nc2ccccc2OC)c2ccccc12`, the inhibition was 6.4% (inactive). With `Cc1c(/C=N/Nc2ccc(F)cc2)c(O)n(C)c(=O)c1C#N` the figure was -7% (inactive); with `Cc1ccsc1C(=O)OC1CCOC1=O` (configuration not stated), -9.2% (inactive). In the case of `CC(=O)Nc1ccc2c(c1)C(=O)c1ccccc1C2=O`, the inhibition was -69.9% (inactive). As to `CC1CCN(S(=O)(=O)c2ccc3c(c2)oc(=O)n3CC(=O)N2CCc3ccccc3C2)CC1`, the inhibition was -7.5% (inactive).

On to `COc1cc(CN2CCN(c3ccccc3F)CC2)cc(OC)c1O`, for which the inhibition was 24.9% (inactive). To `N#CC1=C(N)C2=C(N3CCCCC3)CCCC2C1(C#N)C#N` (configuration not stated) belongs 11.7% (inactive); to `CSc1cccc(NC(=S)N(CCCN2CCCC(C)C2)Cc2cccs2)c1` (configuration not stated), 4.6% (inactive); to `Cc1ccc(CN(CC(=O)N/N=C/c2ccco2)S(=O)(=O)c2ccc(C)cc2)cc1`, 4.9% (inactive). With `Oc1ccc(NCc2ccccc2OCc2ccccc2F)cc1` the figure was 25% (inactive); with `CC1(C)CC(=O)/C(=C(\O)c2ccccc2)C(=NCCc2ccccc2)C1`, -2.6% (inactive); with `COc1ccc(OCC(=O)Nc2ccc3c(c2)nc2n3CCSC2)cc1`, 7.8% (inactive). To `Cc1ccn(-c2cc(O)c(-n3ccc(C)n3)cc2O)n1` belongs 13.9% (inactive); to `Cc1c(Cc2ccccc2)c(=O)oc2cc(O)cc(O)c12`, 58.5% (active); to `COc1ccc(Cl)cc1NC(=O)NC1CCCCC1`, -2.2% (inactive). Regarding `O=C(CO/N=C/c1ccc(OC(F)F)cc1)NC1CCCC1`, the inhibition is 0.6% (inactive). Consider `CCc1ccccc1N1CSC2=C(C#N)C(c3cc(OC)c(OC)cc3OC)CC(=O)N2C1` (configuration not stated), for which the inhibition is 9% (inactive).

For the molecule `CC1=CC(C)(C)N(C(=O)CCl)c2cc(C)ccc21`, the inhibition is -1.9% (inactive). To `CCCCNC(=O)CCC(=O)Nc1ccc2nc(N3CCN(C)CC3)cc(C)c2c1` belongs 12% (inactive); to `CCOc1cccc(OCCOc2ccc(C(=O)c3ccccc3)cc2)c1`, 10.2% (inactive). With `Cc1ccc(Cl)cc1NC(=S)N(CCCN1CCOCC1)Cc1ccco1`, the inhibition is -6.2% (inactive). To `CN(C)c1ccc(C(=S)N2CCN(C(=S)Nc3ccc(Cl)cc3)CC2)cc1` belongs -7.1% (inactive); to `Oc1ccc(Br)cc1C=Nc1ccc2c3c(cccc13)CC2`, 67.1% (active).

As for `CC1CCCCC1NC(=O)CCCn1c(=S)[nH]c2ccccc2c1=O` (configuration not stated), the inhibition was -12.4% (inactive).

Take `Cc1ccc(C2C(C#N)=C(N)N(c3cccnc3)C3=C2C(=O)CCC3)s1` (configuration not stated): the inhibition is 56.7% (active). Consider `COC(=O)/C=C(\C)NC(=O)c1ccc(F)cc1`, for which the inhibition is 12.4% (inactive). With `COCCn1c(Cc2ccccc2)nnc1SCC(=O)NC(C)(C)C` the figure was -1.6% (inactive); with `COc1ccc2nc(S(=O)Cc3ncc(C)c(OC)c3C)[nH]c2c1` (configuration not stated), 50% (active); with `CCCC12CN3CCN(CC(C3)/C1=N\NC(=O)c1ccccc1Cl)C2`, -11.2% (inactive). With `O=C(c1ccc(Br)o1)N1CCN=C1SCc1cccnc1` the figure was 2.2% (inactive). As to `CCOc1cc(N2CCOCC2)c(OCC)cc1NC(=O)Cc1cccc2ccccc12`, the inhibition was -0.6% (inactive). With `COc1ccccc1N/C=C1/Sc2cc(Cl)ccc2NC1=O` the figure was 3% (inactive); with `O=C(O)c1cccc(NS(=O)(=O)c2ccc3nnn(O)c3c2)c1`, 11.9% (inactive); with `O=C(NC1CCN(S(=O)(=O)c2ccccc2)CC1)C1CCCCC1`, 7.7% (inactive). With `COc1ccc(S(=O)(=O)Nc2cc3c4c(oc3c3ccccc23)CCCC4=O)cc1` the figure was 14.6% (inactive). To `O=C(Nc1ccc2c(c1)CCC2)c1ccccc1F` belongs -3.5% (inactive).

On to `Cc1ccc(OC(=O)C(F)(F)F)c2c1NCCC2`, for which the inhibition was 11.5% (inactive). With `COc1cc(C2C3=C(CCCC3=O)Nc3ccc4ncccc4c32)ccc1O` (configuration not stated) the figure was 27.4% (inactive); with `COC(=O)c1ccc(CSCC(=O)Nc2ccccc2)cc1`, 6.4% (inactive); with `COc1ccc2o/c(=N/NC(=S)Nc3ccccc3)c(C(N)=O)cc2c1`, 7.1% (inactive). To `CCCCn1c(NC(=O)c2ccccc2)c(C#N)c2nc3ccccc3nc21` belongs 54.7% (active); to `Cc1ccc(NC(=O)CSc2nc(N)c(-c3ccccc3)c(=O)[nH]2)cc1Cl`, -0.7% (inactive).

Turning to `Cc1noc(C)c1C(=O)N1CCN(Cc2ccc3c(c2)OCO3)CC1`, the inhibition was 6.8% (inactive). With `COc1ccc(COc2ccc(C3C(S(=O)(=O)c4ccccc4)CON3C)cc2OC)cc1` (configuration not stated) the figure was -2.4% (inactive). With `COc1cccc(CN2CCN(Cc3cc(OC)c(OC)cc3[N+](=O)[O-])CC2)c1` the figure was 53.2% (active); with `Cc1ccc(/C=C2\SC(=S)N(C3CCS(=O)(=O)C3)C2=O)o1` (configuration not stated), 41.2% (inactive); with `CC(C)/C(=N/Nc1ccccc1[N+](=O)[O-])c1ccccc1`, 54.4% (active).

Regarding `CCSc1nnc(NC(=O)CCc2ccc(OC)cc2)s1`, the inhibition was 8.9% (inactive). On to `COc1ccc(/C=N/NC(=O)c2nn(-c3ccccc3)c(=O)c3c(N)scc23)cc1`, for which the inhibition is 52.4% (active).

On to `FCCCOc1ccc(-c2nccc(-c3ccc(Br)cc3)n2)cc1`, for which the inhibition is 8.4% (inactive). For the molecule `COCCn1c(C)cc(C(=O)COc2ccc(C)nc2[N+](=O)[O-])c1C`, the inhibition is 51.6% (active). With `COc1cc(OC)cc(C(=O)NC(C(=O)O)C23CC4CC(CC(C4)C2)C3)c1` (configuration not stated) the figure was -4.9% (inactive); with `CCOC(=O)c1cc2cc3ccccc3cc2[nH]1`, 53.2% (active).

For `Cc1noc(C)c1C(=O)Nc1sc2c(c1C(N)=O)CCC2`, the inhibition is 0.1% (inactive).

With `CCOc1cc(C2CC(=O)N3CN(C4CCCCC4)CSC3=C2C#N)ccc1O` (configuration not stated), the inhibition is 49% (inactive). To `CCN1CCN(c2cc(C)c3cc(NC(=S)N4CCN(c5ccccc5)CC4)ccc3n2)CC1` belongs 28.1% (inactive); to `CC(=O)c1cc2cc(O)ccc2o1`, 1.7% (inactive); to `COc1ccc2nc(C)cc(SCC(=O)NNC(=O)COc3cccc4ccccc34)c2c1`, -3% (inactive). In the case of `O=C(NCC(c1cccnc1)N1CCN(c2ccccc2)CC1)C1CCCCC1` (configuration not stated), the inhibition is 8.8% (inactive). To `CC(C)(C)c1cc2cccnc2n1Cc1cccc(Cl)c1` belongs 1.9% (inactive).

These data come from PubChem BioAssay AID1220 (Sanford-Burnham Center for Chemical Genomics, 2008).
